# According to the supplement of paper PMC6555819:
# Experiments:
# Test in all cases: PBM binding z-score (relative to random genomic background probes); higher = stronger binding; sequences stand for … in GC…GCGATTGACAGCGTAGAATGAAGG
# [1] = system: FXR:RXRa (NR concentration 270 nM, RXRa partner concentration 90 nM)
# How it was run: (§1)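 Random background probes are the reference for binding z-scores. These scores derive from regression-normalized fluorescence on custom Agilent 4×180K protein-binding microarrays incubated 1 h with ligand-free nuclear receptor dimers. Binding was detected with antibodies against each partner (one per run).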
# [2] = system: LXRa:RXRa (NR concentration 270 nM, RXRa partner concentration 90 nM)
# How it was run: as §1
# [3] = system: LXRa homodimer (NR concentration 270 nM)
# How it was run: as §1
# [4] = system: LXRb:RXRa (NR concentration 270 nM, RXRa partner concentration 90 nM)
# How it was run: as §1
# [5] = system: LXRb homodimer (NR concentration 270 nM)
# How it was run: as §1
# [6] = system: PPARa:RXRa (NR concentration 270 nM, RXRa partner concentration 90 nM)
# How it was run: as §1
# [7] = system: PPARg:RXRa (NR concentration 180 nM, RXRa partner concentration 90 nM)
# How it was run: as §1
# [8] = system: PPARg:RXRa 270nM:90nM, anti-RXR (NR concentration 270 nM, RXRa partner concentration 90 nM)
# How it was run: as §1
# [9] = system: PPARg:RXRa 30nM:10nM, anti-RXR (NR concentration 30 nM, RXRa partner concentration 10 nM)
# How it was run: as §1
# [10] = system: PPARg:RXRa 90nM:30nM, anti-RXR (NR concentration 90 nM, RXRa partner concentration 30 nM)
# How it was run: as §1
Sequence,PBM binding z-score [1],PBM binding z-score [2],PBM binding z-score [3],PBM binding z-score [4],PBM binding z-score [5],PBM binding z-score [6],PBM binding z-score [7],PBM binding z-score [8],PBM binding z-score [9],PBM binding z-score [10]
CAGCCTAAGTCAGGGCCAGTATAGGAGGAACGTT,-0.194,-0.51,-0.309,-0.69,-1.28,-0.483,0.0918,-0.709,-0.0751,-0.475
CGTCAAAGTTCAACTTAGGTAACGTAAAGCACGC,7.46,6.58,4.88,4.63,2.58,5.35,5.28,5.78,2.4,4.66
ATCTCTAGATAAAAGTTCAGTGAATCCCGAGGAT,0.0145,0.704,1.41,0.746,0.367,1.59,1.74,3.39,1.72,3.2
TCTTGTAGATCAATGGTTAAGAAAGCCGAAGCCT,0.494,0.359,-0.126,-0.0354,-0.123,0.608,0.23,2.48,3.07,2.99
GAAACAGGGTCAGCTAGAGGCCAGAGTATGGAAA,5.08,2.78,-0.301,2.7,-0.705,4.97,4.24,3.85,0.859,2.72
CGTCCAAGGTCATAGGAGGTAAGTGAAGACAGAT,7.22,5.32,0.86,3.76,0.57,5.49,4.65,4.94,1.76,3.49
TCATATAAGTAAATGCTAGGTGAAAGTCCGATCT,1.12,1.03,0.543,0.645,0.419,1.3,0.711,2.49,4.34,3.6
CAAACTAGGTCACAGAGGTCAAGGTCCGTGCGTA,7.39,6.46,5.6,5.68,1.33,6.48,10.1,8.21,6.84,8.39
GGAACGAGGGCAAGTTGAGAGCAGAGTTTGATGG,1,0.529,-0.352,0.383,-0.627,1.72,0.945,1.34,0.0684,0.629
CCTTACGGCTCACTGACAGGTTATAGCATTTGGA,0.367,0.347,0.304,0.294,-0.0562,0.311,0.426,-0.0307,0.448,0.0518
TCGATTAGGTTACCAATGGGGCATTCAGCTTTCT,0.297,1.49,-0.396,1.29,-0.254,1.21,-0.163,1.5,2.68,2.26
CGTCCAAGGTCAGCAGGTCAGTGAAAGCGACGTG,5.62,4,0.313,3.11,-0.277,4.76,4.12,4.39,0.905,2.91
CAGCCTAGGTCAGCGCCAGTATAGGAGGAACGTT,1.62,1.05,-0.445,0.71,-0.863,1.92,0.956,1.24,-0.327,0.61
TGTCAAAGTTAAAAGGTAACGTAAGTATCCACAC,0.429,0.482,-0.245,0.823,-0.178,2.09,2.26,3.15,1.03,2.13
TGAATGAGGTTATAAGATCAGGAAACGTTGCAAA,1.24,1.53,-0.511,1.5,-0.0615,2.98,1.29,2.14,0.703,1.62
CCGACTGGGGCAGAAAGGCTACCATACCATCCGG,-0.561,-0.818,-0.431,-0.869,-1.41,-0.338,0.703,-0.0777,-0.705,-0.612
CCTTACGGGTCACGAGGTTAAAGCACGACGAGCG,7.54,4.81,0.696,4.3,0.192,6.28,7.86,7.25,3.78,6.28
ATCTCAAGGTAAAGTTCAGTGAAAGATCGATAGA,1.67,2.17,1.5,1.42,0.854,2.22,1.97,3.4,1.67,2.73
CGTCAGAGTTCAAGGTAACGTAACAGAAAGCAGC,5.49,5.11,1.85,3.2,0.38,4.54,2.92,3.58,0.864,2.39
CAAACTAGGTCACGAAAGGTCAAAGTAGAATGAC,7.59,8.11,8.28,7.19,2.72,6.77,10.6,8.55,6.87,8.89
ATCTCTAGGTAAAGATAGTTCAGTTAATGCAAAT,0.733,4.33,1.07,1.39,0.619,0.689,0.743,0.482,0.448,0.659
CCAGACAGGTGAACGGTAACTCAGTCTGGTACGC,-0.375,-0.082,-0.28,-0.0922,-0.29,0.511,0.882,0.577,-0.465,0.132
CCTTACGGGTCACTGACAGATTATAGCATTTGGA,5.42,3.4,0.418,3.31,0.248,5.28,4.31,4.42,1.59,3.46
GCTATTAGTTGAAAGGGCAACCGCATGATTCTCG,0.581,0.701,0.377,0.909,-0.00487,2.31,2.89,4.29,2.56,4.39
CAAACTAGGTCAAAGTCAAAGTCGGTTTGTGCCA,4.66,3.77,0.899,2.64,1.02,5.18,8.68,7.7,6.17,8.03

Sequence,PBM binding z-score [1],PBM binding z-score [2],PBM binding z-score [3],PBM binding z-score [4],PBM binding z-score [5],PBM binding z-score [6],PBM binding z-score [7],PBM binding z-score [8],PBM binding z-score [9],PBM binding z-score [10]
GATACAGGGTCAGCTAGATGCCAGAGTATGGAAA,5.08,2.66,-0.125,2.53,-0.514,4.79,4.08,3.48,0.884,2.4
GCTACTGGGGCATCAGCAGGTTACCATAACTTAA,-0.035,-0.127,-0.19,0.88,-0.858,1.74,2.37,2.01,0.134,1.34
TCTAGTTGGTCACGGAGCTCACACACGACGGGTA,0.213,0.0936,-0.438,0.0145,-0.134,0.663,0.998,1.56,2.94,2.33
ATATGTCGGTTACATCCGGGTCATTCAGGCTATG,1.65,2.86,1.27,1.92,0.559,2.79,1.55,1.48,0.573,1.09
TCATATAGGTAAAAGGGGAAAGTCGGTGTGGTAA,1.2,0.984,0.33,1.32,0.445,3.75,6.27,6.98,6.37,7.9
CTCGAAAGGTCGGGTGAGGTGAGTATACGGATAA,3,2.3,0.0705,2.18,0.195,3.49,1.32,1.78,0.448,1.04
AGAATGAGGTTATACGTAGAACAGGGAAGAAAGT,2.01,1.58,-0.14,1.56,0.0441,3.07,2.2,1.83,1.07,1.68
CAAACTAGGTCACAGAGGTCATAGTCCGTGCGTA,6.73,6.13,6.94,5.6,1.6,6.22,10,8,7.14,7.77
AGTGAAAGTTCACTAGGTAACGTAAGATTCAGCT,4.44,5.02,3.08,2.88,0.454,4.5,6.12,6.07,3.52,5.3
CCTAGCAGCCCAGGGTCACTCAAGCATTTCGCTT,2.06,1.93,-0.213,2.17,-0.762,2.99,0.0606,0.885,-0.586,0.325
ATCGAAAGGTCGAAGGTAAGTATACCCACCCGAA,3.95,3.26,0.165,2.83,0.858,4.25,3.8,3.88,1.59,2.86
CCGACTAGGGCAGAAAGGTTACCATACCATCCGG,0.259,0.701,0.0905,0.925,-0.912,2.11,1.79,2.27,0.723,1.86
GCGACTGGGGCATCAGCAGATTACCATAACTTAA,-0.359,-0.612,-0.401,0.0496,-0.549,0.511,1.02,0.488,-0.24,0.0962
CGTACAGGGTCAGCTAGGCCAGAGTAGGGACGGC,5.16,2.66,-0.281,1.94,-0.514,4.22,3.14,3.3,0.448,1.84
ATCGAAAGGACGAGGTGAGTATAGAGAAAGGGAA,0.588,0.168,-0.177,-0.191,-0.00522,0.0333,0.589,-0.152,0.508,0.313
AGAACGAGGGCAGTGAGTTGATAGCACGGGTGGC,-0.476,-0.6,-0.882,-0.705,-0.698,0.144,0.647,-0.0577,-0.624,-0.408
ATATCTAGGTAACCAAGTTCAGTGAATGCCGAAC,0.636,0.866,0.932,0.565,0.434,2.98,4.48,3.23,1.23,2.32
TCTTGAAGATCAAAGGTTAAGAAAGCCGAAGCCT,1.84,2.29,0.0814,2.16,-0.506,4.1,4.39,5.89,5.18,6.85
ATATGTAGGTTAAGGGTCATTCCGGTTGGTTCGC,5.44,4.91,3.25,4.19,1.33,6.67,11.4,9.69,10.2,11.1
ATCTCTAGGTAACCATGTTCAGTGAATGCCGAAC,0.171,0.321,0.00917,0.435,0.529,0.518,0.664,0.662,0.044,0.484
GCATATAGGTAGTACAAGGTGAAAGTCCGATTGT,1.03,0.23,-0.159,0.269,-0.562,1.16,0.674,0.733,0.197,0.775
AGACTGAGGTTACCAAAGATCAGGGAAACGCTTG,1.67,5.98,-0.277,3,-0.462,2.79,1.29,1.54,0.351,1.05
CCTTACGGGTCACTGACGGGTTATAGCATTTGGA,5.28,3.6,0.0563,3.42,0.119,4.67,4.31,4.28,1.63,2.74
AGTCCAAGTTCATCTAGGTAACGTAAGATATGCT,3.42,3.23,1.19,1.62,0.287,2.59,1.45,1.61,0.523,0.991
